Measurements published in PubChem BioAssay (NCI).
“And” between values parts separate entries of the source, which are not always exact repeats. Equal values may be shown once. Compounds without any hit were thinned out: in the full panel of roughly 83,000, 20% have a hit.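 Step 1: grow cells in 96-well plates. Step 2: add test compound at a single concentration. Step 3: incubate 48 h. Step 4: record percent growth.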 The source made the active and inactive calls. Rule for the calls: active = growth percent below 10; inactive = the rest.

System: MDA-MB-468 breast
Assay: NCI-60 one-dose screen, 48 h (100 = growth as untreated, 0 = no growth, -100 = all killed)
Details: 10 µM unless noted

| SMILES | growth |
| --- | --- |
| COc1cc(C2CC(c3ccc(C)cc3)=NN2C(C)=O)ccc1Oc1ccnc2cc(Cl)ccc12 (stereo not given) | 78.6% (inactive) |
| N#CN1CC[C@H](C(=O)Nc2cc3cc(C(N)=O)ccc3cn2)C1 | -46.2% (active) |
| COc1cccc(-c2nc3sccn3c2-c2ccnc(NCCNS(=O)(=O)c3ccc(F)cc3)c2)c1 | 19.2% (inactive) |
| COC12C=C/C(=C(/C(=O)OCc3csc(SC)n3)C(=O)CCCCCCCCC3(OC)C=C/C(=C(/C(=O)OCc4cnc(SC)s4)C(=O)CCCCCCCC1)O3)O2 (stereo not given) | 29.5% (inactive) |
| CC1(C)N=C(N)N=C(N)N1c1cccc(OCCOc2cccc([N+](=O)[O-])c2)c1 | 25.1% (inactive) |
| Cc1ccc2c(c1)sc1nc(-c3c[nH]c4ccccc34)c(Nc3ccccc3)n12 | 105% (inactive) |
| C[N+](C)=c1ccc2nc3c(cc(Nc4ccccc4)c4ccccc43)oc-2c1 | -14.8% (active) |
| CC1=C(C)C(=O)C(Nc2ccc3c(c2)OCO3)=C(Br)C1=O | 36.3% (inactive) |
| COC(=O)[C@H](Cc1cn(C)cn1)NC(=O)[C@H](C)NC(=O)Nc1cc(C(F)(F)F)cc(C(F)(F)F)c1 | -82.8% [100 µM] (active) |
| COc1ccc(/C=C2\COc3ccc(-c4ccccc4)cc3C2=O)c(OC)c1 | 57% (inactive) |
| N#Cc1c(-c2ccc(Cl)cc2)nc(SCC(=O)NC2=NN=C(c3ccccc3)CS2)[nH]c1=O | 47.7% (inactive) |
| CCC(C)CC(N)O (stereo not given) | 94.1% (inactive) |
| CN1CCN(CCCOc2ccc3nc(Nc4ccc(C(F)(F)F)c(Cl)c4)ccc3c2)CC1 | 30% (inactive) |
| O=C1C=C(c2ccccc2)C(O)(c2ccccc2)C1 (stereo not given) | 108% (inactive) |
| N#Cc1nc(-c2ccc(Cl)cc2)cc(-c2ccc(Nc3nc(N4CCCCC4)nc(N4CCCCC4)n3)cc2)c1N | 106% (inactive) |
| COc1cc(C2=NN(C(C)=O)C(c3ccc(N4CCOCC4)cc3)C2)cc(OC)c1OC (stereo not given) | 96.7% (inactive) |
| COc1cc2ncnc(Nc3ccc(F)c(Cl)c3)c2cc1OCC(=O)N1CCN(c2ccc(F)cc2)CC1 | -7.58% (active) |
| CCCSc1nc2ccc(C)cc2cc1/C=[N+](\[O-])c1ccccc1 | 88.4% (inactive) |
| Cc1nc(N)sc1-c1csc(Nc2ccc(C(F)(F)F)cc2)n1 | -28.9% (active) |
| COCCn1cc(-c2nc(-c3cc4cccnc4n3CCOC)cs2)c2cc(OC)ccc21 | -18.4% (active) |
| COc1ccc(C(=O)/C=C/Nc2cc(-c3ccccc3)nn2-c2ccccc2)cc1 | 70.4% (inactive) |
| CCOc1ccc(Nc2nc3c(s2)C(=O)c2ccccc2C3=O)cc1 | 68.8% (inactive) |
| CSc1ccc(-c2cc(-c3ccc(NC(=O)CCCN4CCCC4)cc3)nc(-c3ccc(NC(=O)CCCN4CCCC4)cc3)c2)cc1 | 14.4% (inactive) |
| COc1ccc(/C(C#N)=C/c2ccccn2)cc1 | 89% (inactive) and 82% (inactive) |
| CCOP(=O)(OCC)/C(C#N)=C/c1c(C)[nH]c2ccccc12 | 99.7% (inactive) |
